# Bioassay records as filed in PubChem.
# Only some compounds are listed: those with a hit (about 13% of all), similar ones and a draw of the others.
# Marburg entry inh: Marburg virus entry inhibition. Potency, µM (top dose mostly 37.8 µM), for inactives: at the highest dose activity change, negative = inhibition, usual class: inhibitors. AID 540276. 300,000 compounds, 1.8% hits. Marburg virus pseudotyped entry inhibition, cell reporter; calls by dose curve; tested in HEK293 cells; further: potency means the concentration at half of the fitted maximal effect; on the % scale 0 is the no-effect control and ±100 the full control effect
# HCV inh: inhibitors of hepatitis C virus infection; Huh7.5.1 HCVcc-Cre infection, luciferase reporter, 44 h; Potency, µM (top dose mostly 41.8 µM), inactives show at the top dose activity change, negative = inhibition, most hits filed as inhibitors; 340,000 compounds, 3.4% hits; AID 651820; active means well fitted inhibition curve with a large enough effect; inconclusive means small, poorly fitted or top-dose-only effect, or another doubt; inactive means no such curve, though single readings can be large or run the other way; further: potency means the concentration at half of the fitted maximal effect; on the % scale 0 is the no-effect control and ±100 the full control effect
#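 Infectious HCVcc-Cre (~0.5 moi) was added to cells just after compound, with cells seeded 4 h earlier at 1,000 per well. Luciferase activity after 44 h culture reported infection; substrate was incubated 15 min at room temperature before reading.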
# Shiga toxin inh: Shiga toxin inhibition | 290,000 compounds, 9.2% hits | inhibition, % at 38.7 µM | Vero cells, Shiga toxin protein synthesis inhibition reporter | AID 2315; in the data active means inhibition mostly above about 28%, no sharp cut-off; inactive means mostly below about 43%; further: 0% is about no effect
# FMDV antiviral: foot and mouth disease virus antiviral activity | FMDV antiviral cell-based qHTS | Potency, µM (series often up to 57.9 µM), for the others: top-dose activity change, negative = inhibition, hits mostly inhibitors | 410,000 compounds, 1.2% hits; calls by dose curve; tested in HEK293T cells; further: read-out not given here; potency means the concentration at half of the fitted maximal effect; on the % scale 0 is the no-effect control and ±100 the full control effect; nearly all actives have a fitted effect of over 45% in size
# Cycloheximide cs: counter-screen hit for Shiga toxin inhibitors, cycloheximide; cell reporter, cycloheximide protein synthesis inhibition counterscreen; max response, %; 300,000 compounds, 12% hits; AID 2314; in the data active means max response mostly above about 13%, no sharp cut-off; inactive means mostly below about 14%; further: read at 38.3 µM for the half of the compounds with a filed dose; 0% is about no effect
# Lassa entry inh: inhibitors of Lassa virus binding or cell entry | Lassa virus pseudotype entry inhibition, cell reporter | 300,000 compounds, 1.2% hits | Potency, µM (top dose mostly 37.9 µM), for the others: at the top dose activity change, negative = inhibition, most hits filed as inhibitors; calls by dose curve; tested in HEK293 cells; further: potency means the concentration at half of the fitted maximal effect; on the % scale 0 is the no-effect control and ±100 the full control effect; nearly all actives have a fitted effect of over 50% in size
# * = called active by the depositor; ? = inconclusive; . = not tested or not shown; ! = not active in a repeat; [ ] = dose if it differs, or a comment.
SMILES,Marburg entry inh,HCV inh,Shiga toxin inh,FMDV antiviral,Cycloheximide cs,Lassa entry inh
Nc1nc(NCc2ccccc2Cl)n(-c2ccccc2)n1,6%,15%,-4,-5%,-1,3%
Cc1ccc(S(=O)(=O)NC(=O)C2(C)CCN2C(=O)CC2CCCCC2)nc1 (centres undefined),.,.,.,0%,.,.
O=C(/C=C/c1cccs1)c1ccco1,2%[46.1 µM],11%,.,19%,.,5%[46.1 µM]
OCc1ccnc2c(O)cccc12,?,?,21,-12%,4,4.1µM*
Cc1oc2cc(O)ccc2c(=O)c1-c1nncn1-c1ccccc1,19%[46.1 µM],-11%,-6,3%,-1,9%[46.1 µM]
COc1ccccc1C=NNc1nc(C)cc(=O)[nH]1,23%,31%,.,6%,.,8%[46.1 µM]
CC(=O)Nc1ccc(S(=O)(=O)c2ccc(N)cc2)cc1,.,-10%,24*!,-12%,18*!,.
Cc1cnc(C(=O)OCC(=O)Nc2sc3c(c2C#N)CCC3)cn1,-16%,0%,.,-7%,.,-25%
Oc1ccccc1/C=N/Nc1nc2ccccc2o1,?,?,97*,5%,62*,?
O=C(CS(=O)(=O)c1c[nH]c2ccccc12)Nc1ccc2c(c1)OCCO2,11%,-1%,45*,60%,38*,0%
CCN(CC)CCNC(=O)c1ccc(NC(=O)c2ccc(C(=O)c3ccccc3)cc2)cc1,?,?,.,-3%,.,?
COC(=O)c1ccc(CO/N=C(\NC(C)=O)c2nonc2NC(C)=O)cc1,29%,16%,-8,14%,-5,5%
Cc1cc(/C=C2/SC(=S)N(c3cccc(C(F)(F)F)c3)C2=O)c(C)n1-c1cccnc1,?,1.6µM*,.,?,.,?
COc1cccc(NC(=O)Nc2cccs2)c1,-2%,-17%,41,53%,24*,21%
N#CC(C#N)=c1ccc2c(c1)N1C3=C(CCCC3)CC3CCCCC31N=2 (centres undefined),-16%[46.1 µM],0%,-10,40µM*,-1,11%
CSCC[C@H](NC(=O)[C@H](CCCNC(=N)N)NC(=O)[C@H](Cc1ccc(O)cc1)NC(=O)[C@@H]1CCCN1C(=O)CNC(=O)[C@H](CCC(=O)O)NC(=O)[C@H](CC(=O)O)NC(=O)[C@H](CCCCN)NC(=O)[C@H](CCCCN)NC(=O)[C@H](CCC(=O)O)NC(=O)[C@H](C)N)C(=O)N[C@@H](CCC(=O)O)C(=O)N[C@@H](Cc1cnc[nH]1)C(=O)N[C@@H](Cc1ccccc1)C(=O)N[C@@H](CCCNC(=N)N)C(=O)N[C@@H](Cc1c[nH]c2ccccc12)C(=O)NCC(=O)N[C@@H](CO)C(=O)N1CCC[C@H]1C(=O)N1CCC[C@H]1C(=O)N[C@@H](CCCCN)C(=O)N[C@@H](CC(=O)O)C(=O)O,.,.,-12,.,1,.
COc1ccccc1C(=O)NCCC(=O)NCC1CCCCC1,1%,4%,.,7%,.,-35%
COc1cc(OC)c(OC)cc1CN1CCN(Cc2cccn2C)CC1,21µM*,-8%,-6,-6%,-1,0%
CCCC1(C)C(C#N)C(=O)NC(=O)C1C#N (centres undefined),?,6%,.,4%,.,23%[46.1 µM]
COc1cc(N/C=C(\C(C)=O)c2ccccc2)cc(OC)c1,7%,-14%,-3,.,3,.
CC(C)(C)c1ccc(OCc2ccc(C(=O)NCc3cccnc3)o2)cc1,.,-7%,176*,-13%,45*,.
Cc1ccc(C)c(CSc2ccc3nnc(-c4ccccn4)n3n2)c1,?,?,-20,22µM*,1,?
N#CC1(NC(=O)CN2c3cccc4cccc(c34)S2(=O)=O)CCCCC1,-11%,9%,.,1%,.,2%
CCOC(=O)C1(Cc2ccccc2C)CCCN(C(=O)c2ccccn2)C1 (centres undefined),-7%[46.1 µM],-9%,71*,26%,40*,3%[46.1 µM]
COc1ccc(OC)c(S(=O)(=O)NCC(c2ccc(N(C)C)cc2)N2CCOCC2)c1 (centres undefined),.,.,.,6%,.,-7%[46.1 µM]
SMILES,Marburg entry inh,HCV inh,Shiga toxin inh,FMDV antiviral,Cycloheximide cs,Lassa entry inh
Cc1cccc(OCC(=O)Nc2ccc(N3CCN(C(=O)c4ccco4)CC3)cc2)c1,?,?,17,16µM*,-2,?
N#C/C(=C\c1ccncc1)c1nc2c(s1)CCCC2,.,8%,42*,0%,21*,.
CC(=O)C1=CCC(c2cccc3ccccc23)N(S(=O)(=O)c2ccc(C)cc2)C1 (centres undefined),.,.,.,-10%,.,.
Cc1nnc(NC(=O)CSc2nccn2C)s1,11%[46.1 µM],19%,-5,-7%,-1,0%
CCN(CC)CC(=O)N1CCCC(C(=O)c2ccccc2OC)C1 (centres undefined),.,8%,25,33%,11,.
O=C(c1ccco1)N1CCN(C(=O)c2ccc(COc3ccc(Cl)cc3Cl)o2)CC1,?,?,.,?,.,13µM*
CS(=O)(=O)Nc1ccc(C(=O)NC2CC3CCC2C3)cc1 (centres undefined),0%,9%,-6,18%,-2,6%
Cc1ccc(C2=NOC(=O)/C2=C\C=C\c2ccccc2)cc1,?,?,3,14µM*,8,?
